Unmarked numbers belong to inactive results. Inconclusive results are not listed. Active and inactive are the calls of the source. Unless noted, calls come from the whole dose curve; as a rule, active = well fitted curve in the direction sought with a large enough effect in the repeat runs; inconclusive = weak or mixed curves; inactive = no such curve, though single readings can be large; an effect the other way counts as inactive or inconclusive.

A short description of assay [1]: qHTS assay to identify small molecule agonists of the hypoxia (HIF-1) signaling pathway - cell viability counter screen (AID 1224844; calls by dose curve; note: nearly all actives have a fitted effect of over 50% in size). An outline of the steps:
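Luminescent ATP content (CellTiter-Glo, 30 min, room temperature) served as the viability measure in HRE-bla ME-180 cells exposed to compounds for 17 hrs in low-serum medium (0.5% dialyzed FBS).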
(qHTS replaces the single test concentration by a dilution series.)

Assay [2] is described as follows: qHTS assay to identify small molecule agonists of H2AX (AID 1224845; active = well fitted activation curve with a large enough effect in the signal ratio in the repeat runs, not every such curve was filed as active; the % refers to the signal ratio). An outline of the steps: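 Wild-type CHO-K1 cells plated overnight, then exposed 3 hr at 37C to compounds at 15 concentrations (0.76% DMSO). Lysed, then HTRF anti-pH2AX(S139)-cryptate/anti-H2AX-d2 detection after 24 hr at room temperature; emissions 665 and 620 nm.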
Assay [3] is described as follows: qHTS assay to identify small molecule agonists of the hypoxia (HIF-1) signaling pathway (AID 1224846; active = well fitted activation curve with a large enough effect in the signal ratio in the repeat runs, not every such curve was filed as active; the % refers to the signal ratio). An outline of the steps:
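Measured by blue/green FRET after loading CCF4-AM: beta-lactamase expressed from a hypoxia response element in ME-180 cells. Test agents were delivered in DMSO and left 17 hrs; cells had been plated 5 hrs earlier in low-serum (0.5% dialyzed FBS) medium.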

Assay [4] in a line: qHTS assay to identify small molecule agonists of H2AX - cell viability counter screen (AID 1224847; calls by dose curve; note: top concentration of the series differs between compounds; nearly all actives have a fitted effect of over 30% in size). An outline of the steps:
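For this counter screen, overnight-attached CHO-K1 cells received test compounds (15 concentrations, 0.76% DMSO final); 3 hr later at 37C, CellTiter-Glo reagent was added and luminescence recorded after 30 min at room temperature.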

The nature of assay [5]: qHTS assay to identify small molecule agonists of the estrogen related receptor (ERR) signaling pathway from Tox21 library (AID 1224849; calls by dose curve; note: nearly all actives have a fitted effect of over 15% in size). Conditions: ERR reporter cell line, ONE-Glo luciferase, 18 h; at 92.4 µM (top of the series) unless noted. An outline of the steps: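 We plated ERR reporter cells, waited 6 h, added compounds in DMSO by pin tool and incubated them 18 h at 37 C. ONE-Glo was then added and luminescence read after 30 min.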

The nature of assay [6]: qHTS RealTime-Glo MT Cell Viability Assay in HepG2 cells - 24 hour (AID 1224867). Note: nearly all actives have a fitted effect of over 50% in size. An outline of the steps:
(§1)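 HepG2 suspension premixed with RealTime-Glo reagents is plated at 600 cells per well and left 5 h at 37 C/5% CO2. Compounds in DMSO then go in, and bioluminescence reflecting viable cell number is recorded over 40 h.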

Assay [7] is described as follows: qHTS RealTime-Glo MT Cell Viability Assay in HEK293 cells - 32 hour (AID 1224868). Note: nearly all actives have a fitted effect of over 50% in size. Note: potency is the fitted concentration of half-maximal effect. An outline of the steps:
(§2)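 Reads taken at 0, 8, 16, 24, 32 and 40 h from the same wells. HEK293 cells (600/well) carried RealTime-Glo reagents from seeding, with compound added after a 5 h settle at 37 C.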

The nature of assay [8]: A CellTox Green Cytotoxicity Assay to monitor cytotoxicity in HEK293 cells - 0 hour (AID 1224869). Note: nearly all actives have a fitted effect of over 50% in size. An outline of the steps: (§3)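 Each value comes from one timepoint of a single continuous run in which HEK293 cells with CellTox Green were exposed to compound for up to 40 h at 37 C, dye fluorescence rising with cell death.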
The nature of assay [9]: qHTS RealTime-Glo MT Cell Viability Assay in HepG2 cells - 40 hour (AID 1224870). Note: nearly all actives have a fitted effect of over 50% in size. An outline of the steps: (§4)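 HepG2 cells mixed with RealTime-Glo MT reagents (NanoLuc plus cell-permeant prosubstrate) were seeded at 600 cells/well, incubated 5 h at 37 C/5% CO2, then pinned with compounds in DMSO; nonlytic luminescence tracked viability during 40 h treatment.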
Assay [10] is described as follows: A CellTox Green Cytotoxicity Assay to monitor cytotoxicity in HEK293 cells - 40 hour (AID 1224871). Note: nearly all actives have a fitted effect of over 45% in size. An outline of the steps: as §3
Assay [11] is described as follows: qHTS RealTime-Glo MT Cell Viability Assay in HepG2 cells - 8 hour (AID 1224873). Note: nearly all actives have a fitted effect of over 55% in size. An outline of the steps:
as §4

Assay [12] is described as follows: qHTS RealTime-Glo MT Cell Viability Assay in HEK293 cells - 40 hour (AID 1224874). Note: nearly all actives have a fitted effect of over 50% in size. Note: potency is the fitted concentration of half-maximal effect. Conditions: RealTime-Glo luminescence; max response: hits give low values. An outline of the steps: (§5)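 qHTS format; HEK293 cells with NanoLuc/prosubstrate reagent, 37 C/5% CO2 for 5 h pre-dosing; compounds 23 nL in DMSO; luminescence at each time point reflects viable cells.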
Assay [13] in a line: A CellTox Green Cytotoxicity Assay to monitor cytotoxicity in HEK293 cells - 24 hour (AID 1224875). Note: nearly all actives have a fitted effect of over 45% in size. An outline of the steps:
as §3

Assay [14] can be described thus: qHTS RealTime-Glo MT Cell Viability Assay in HepG2 cells - 32 hour (AID 1224877). Note: nearly all actives have a fitted effect of over 55% in size. An outline of the steps: as §1
The nature of assay [15]: A CellTox Green Cytotoxicity Assay to monitor cytotoxicity in HepG2 cells - 40 hour (AID 1224879). Note: nearly all actives have a fitted effect of over 40% in size. Note: potency is the fitted concentration of half-maximal effect. An outline of the steps: (§6)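 Continuous culture of HepG2 cells with a membrane-impermeant DNA dye; rising fluorescence marks dead cells. Compound exposure lasted up to 40 h at 37 C, with reads every 8 h from 0 h.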
Assay [16] is described as follows: qHTS assay to identify small molecule antagonists of the estrogen related receptor (ERR) signaling pathway from Tox21 library (AID 1224848). Note: nearly all actives have a fitted effect of over 50% in size. An outline of the steps:
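Screening used an ERR reporter line supplied by NTP, exposed for 18 h at 37 C to library compounds delivered in DMSO. Signal was luciferase luminescence developed with ONE-Glo at room temperature for 30 min.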

Assay [17] in a line: qHTS RealTime-Glo MT Cell Viability Assay in HEK293 cells - 16 hour (AID 1224872). An outline of the steps: as §2
Assay [18] in a line: A CellTox Green Cytotoxicity Assay to monitor cytotoxicity in HepG2 cells - 16 hour (AID 1224876). Note: nearly all actives have a fitted effect of over 45% in size. An outline of the steps: as §6
Assay [19] in a line: A CellTox Green Cytotoxicity Assay to monitor cytotoxicity in HepG2 cells - 24 hour (AID 1224878). Note: nearly all actives have a fitted effect of over 45% in size. An outline of the steps:
as §6

The nature of assay [20]: qHTS RealTime-Glo MT Cell Viability Assay in HEK293 cells - 0 hour (AID 1224880). An outline of the steps: as §5
% is set by controls: 0 for no effect and ±100 for the full control effect.

Take `c1ccc(OCc2ccc(CCCN3CCOCC3)cc2)cc1`: the Potency entry in assay [1], in assay [2], in assay [4], in [6], in [8] and in assay [9] was “inactive” throughout. Moreover, the Potency result in assay [10], in assay [11], in assay [13] and in assay [14] was “inactive” throughout. In addition, the call in [3] was inactive. Besides, in assay [5], the activity change, positive = activation was -24.5% [at 42.5 µM]. Moreover, the Potency is 19 µM (active) in assay [7], 21.3 µM (active) in [12] and 21.3 µM (active) in [15].
For `CN(C)CCCOc1nn(Cc2ccccc2)c2ccccc12`, the Potency result in assay [1], in [2], in [4], in [16], in [6] and in assay [8] was “inactive” each time. Moreover, the Potency result in assay [10], in assay [17], in assay [11], in assay [13] and in assay [14] was “inactive” in each case. Also, the outcome in assay [3] was inactive. Besides, the activity change, positive = activation in assay [5] was -2.65% [at 42.5 µM].
Take `CCCCC(CC)(CO)CO`: the Potency entry in assay [1], in assay [2], in assay [4], in assay [6], in [7] and in assay [8] was “inactive” each time. Moreover, the Potency entry in [9], in assay [10], in assay [17], in assay [11], in [13] and in assay [18] was “inactive” in each case. For the same compound, the Potency result in [14], in [19], in [15] and in assay [20] was “inactive” each time. In addition, the compound was classed as inactive in assay [3]. Moreover, in assay [12], the max response is -0.853%.
As for `CC(=O)OCCc1ccccc1`, the Potency entry in assay [1], in [2], in assay [4], in assay [6], in [7] and in [8] was “inactive” in each case. Besides, the Potency result in [9], in assay [10], in assay [17], in [11], in assay [13] and in assay [18] was “inactive” each time. For the same compound, the Potency entry in assay [14], in [19], in assay [15] and in assay [20] was “inactive” throughout. Also, in assay [3], the result was inactive. For the same compound, the max response in [12] was 10.1%.
As for `C1CCC2OC2C1` (stereo not given), the Potency result in assay [1], in assay [2], in [4], in [6], in [7] and in assay [8] was “inactive” in each case. Further, the Potency entry in assay [9], in assay [10], in assay [17], in assay [11], in assay [13] and in [18] was “inactive” each time. Also, the Potency entry in assay [14], in assay [19] and in assay [15] was “inactive” throughout. Besides, in [3], the compound was called inactive. The max response in assay [12] is 4.85%.
In the case of `O=C(O)/C=C/c1cnc[nH]1`, the Potency entry in [1], in [2], in assay [4], in assay [6], in assay [7] and in [8] was “inactive” each time. Besides, the Potency entry in assay [9], in assay [10], in [17], in assay [11], in [13] and in assay [18] was “inactive” each time. Besides, the Potency result in [14], in [19], in assay [15] and in assay [20] was “inactive” in each case. The compound was classed as inactive in [3]. In assay [12], the max response is -5.16%.
As for `CCCCCCCCCCCCCCC1CO1` (stereo not given), the Potency result in [1], in assay [2], in [4], in [6], in [7] and in [8] was “inactive” in each case. Moreover, the Potency entry in assay [9], in assay [10], in [17], in assay [11], in assay [13] and in assay [18] was “inactive” in each case. The Potency entry in [14], in assay [19], in assay [15] and in assay [20] was “inactive” throughout. Moreover, the compound was called inactive in assay [3]. The max response in assay [12] was 0.82%.
For `C[Si](C)O[Si](C)(C)O[Si](C)(C)O[Si](C)C`, the Potency entry in assay [1], in assay [2], in assay [4], in [6], in [7] and in assay [8] was “inactive” in each case. Moreover, the Potency result in [9], in assay [10], in assay [17], in [11], in assay [13] and in [18] was “inactive” each time. For the same compound, the Potency entry in assay [14], in [19], in [15] and in assay [20] was “inactive” throughout. Further, the outcome in [3] was inactive. The max response in [12] is 7.78%.

Source of the values: PubChem BioAssay (Tox21).
